{"source": "PubChem BioAssay AID504766", "about": "(The Scripps Research Institute Molecular Screening Center, 2011)", "note": "Hit rate of the full screen: of about 340,000 compounds, about 3,400 (1%) were called active. Only a selection was taken, and actives are over-represented in it overall. Values without a mark were called inactive.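 Rule for the calls: active = inhibition above the mean over all tested compounds plus 3 SD (cut at about 4.2% in these data); inactive = the rest.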", "data": [{"target": "Nuclear receptor subfamily 0 group B member 1 (Homo sapiens) (UniProt P51843)", "sequence (P51843 207-470 limits assumed)": "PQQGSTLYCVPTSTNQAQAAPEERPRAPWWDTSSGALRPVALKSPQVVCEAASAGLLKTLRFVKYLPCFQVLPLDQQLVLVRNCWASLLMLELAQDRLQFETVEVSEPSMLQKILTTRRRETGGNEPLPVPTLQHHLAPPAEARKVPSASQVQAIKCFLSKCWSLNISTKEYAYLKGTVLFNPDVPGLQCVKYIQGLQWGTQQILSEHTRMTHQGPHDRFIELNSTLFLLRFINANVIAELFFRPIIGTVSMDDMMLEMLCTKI", "assay": "DAX1 (NR0B1) inhibitors, primary screen, cell-based, HEK293, Gal4-DAX1, luciferase luminescence (AID 504766);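 note: 0% = DAX1-transfected cells with DMSO and 100% = empty-vector control cells with DMSO; inhibition shows as a rise in luminescence from relieved DAX1 repression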", "conditions": "HEK293 Gal4-DAX1 luciferase reporter, at 6.75 µM, stronger effect = higher value", "values": [{"smiles": "COc1ccc(CN2C[C@H]3CON(C)[C@H]3C[C@H]2c2ccc(-c3cccc(F)c3)cc2)cc1", "inhibition": "1.13%"}, {"smiles": "CCc1cc(C(=O)N(CC)CC(=O)Nc2c(F)cccc2F)sc1C", "inhibition": "1.94%"}, {"smiles": "O=C(O)c1ccc(S(=O)(=O)N2CCOCC2)o1", "inhibition": "6.4% (active)"}, {"smiles": "O=[N+]([O-])c1ccc2c(c1)C(O)n1nc(-c3ccccc3)nc1S2", "note": "(stereo not drawn)", "inhibition": "6.7% (active)"}, {"smiles": "CC(=O)OC(C)C[N+](C)(C)C", "note": "(stereo not drawn)", "inhibition": "1.03%"}, {"smiles": "COc1ccc(C(C(=O)NCC2CCCO2)N(C(=O)Cn2nnc3ccccc32)c2ccc(NC(C)=O)cc2)cc1OC", "note": "(stereo not drawn)", "inhibition": "-0.65%"}, {"smiles": "Cc1ccc(OCc2nc3ccccc3n2C)cc1", "inhibition": "4.76% (active)"}, {"smiles": "O=C(Nc1ccccc1N1CCOCC1)c1csc2c1CCCC2", "inhibition": "-0.73%"}, {"smiles": "COc1ccccc1C(=O)NC(=S)Nc1ccc(N2CCOCC2)cc1", "inhibition": "0.43%"}, {"smiles": "COc1cc2nnn(-c3ccncc3)c2cc1OC", "inhibition": "1.02%"}, {"smiles": "CC(C)(CNC(=O)c1cc(=O)[nH]c2ccccc12)N1CCOCC1", "inhibition": "-0.11%"}, {"smiles": "CC1CCC2(CC1)NC(=O)N(CC(=O)NCc1ccco1)C2=O", "note": "(stereo not drawn)", "inhibition": "3.52%"}, {"smiles": "CCN(CC(=O)Nc1ccc(NC(C)=O)cc1)C(=O)C1CC(=O)N(c2ccc3c(c2)OCCO3)C1", "note": "(stereo not drawn)", "inhibition": "0.46%"}, {"smiles": "COC(=O)C[C@H]1C[C@@H]2c3cc(N(C)C)ccc3O[C@@H]2[C@H](CO)O1", "inhibition": "1.14%"}, {"smiles": "O=S(=O)(NC1CCCC1)c1ccc(-n2cnnn2)cc1", "inhibition": "0.06%"}, {"smiles": "COC(=O)c1cccc(N(C(=O)CNC(=O)c2cccs2)C(C(=O)NCC2CCCO2)c2ccc(OC)c(OC)c2)c1", "note": "(stereo not drawn)", "inhibition": "4.73% (active)"}, {"smiles": "CC(=O)c1cccc(NC(=O)C2COc3ccccc3O2)c1", "note": "(stereo not drawn)", "inhibition": "2.01%"}, {"smiles": "Cc1nnc(SC(C)C(=O)c2c[nH]c3ccccc23)n1C1CC1", "note": "(stereo not drawn)", "inhibition": "0.71%"}, {"smiles": "O=C(CNC(=O)N1CC(=O)Nc2ccccc21)Nc1ccc(Br)cc1F", "inhibition": "0.45%"}, {"smiles": "CCOC(=O)C[C@H]1c2ccc(C(F)(F)F)cc2S(=O)(=O)N1c1ccccc1", "inhibition": "0.49%"}, {"smiles": "CNC(=O)C[C@H]1C(=O)N(Cc2ccccc2)C[C@@H]1CSC", "inhibition": "0.53%"}, {"smiles": "Cn1c(=O)n(C)c2cc(C(=O)Nc3ccc4c(c3)OCO4)ccc21", "inhibition": "13.2% (active)"}, {"smiles": "CN(C)S(=O)(=O)c1cccc(NC(=O)COc2ccc3ccccc3c2)c1", "inhibition": "-1.43%"}, {"smiles": "CC(C)CNS(=O)(=O)c1ccc(C(=O)Nc2ccc3c(c2)OCO3)cc1", "inhibition": "0.58%"}, {"smiles": "O=C(Nc1ccc2c(c1)[C@@H]1C[C@@H](CC(=O)N3CCCCC3)O[C@@H](CO)[C@@H]1O2)NC1CCCCC1", "inhibition": "0.47%"}, {"smiles": "COc1ccc(-c2nnc(-c3ccc4ccccc4c3)o2)cc1", "inhibition": "0.71%"}, {"smiles": "COc1cccc(NC(=O)CN(C)C(=O)c2cc(Cl)nc3ccccc23)c1", "inhibition": "-0.56%"}, {"smiles": "COc1cc2c(=O)n(C)c3ccccc3c2cc1OC", "inhibition": "0.78%"}, {"smiles": "O=C(NC1CCCCC1)c1cc(C2CC2)on1", "inhibition": "1.17%"}, {"smiles": "Cc1nc(-c2ccccc2)sc1C(=O)/C=C/c1ccccc1", "inhibition": "5.32% (active)"}, {"smiles": "COc1ccc(/C=C2\\SC(=N)N(c3ccc(F)cc3)C2=O)cc1", "inhibition": "-0.7%"}, {"smiles": "CC(=O)c1ccc(Oc2cc(C)nc(-n3nc(C)cc3C)n2)cc1", "inhibition": "0.1%"}, {"smiles": "CC(=O)Nc1ccc(SCC(=O)NC(=O)c2ccc(Cl)cc2)cc1", "inhibition": "0.53%"}, {"smiles": "COc1ccc(NC(=O)CSc2nnnn2-c2cccc(OC)c2)cc1", "inhibition": "0.03%"}, {"smiles": "Cc1ccc(NC(=O)c2ccco2)cc1", "inhibition": "7.13% (active)"}, {"smiles": "O=C(CN1CCCSc2ccccc21)N1CCN(S(=O)(=O)c2cccc(F)c2)CC1", "inhibition": "-0.31%"}, {"smiles": "OCC1OC(n2cnc3c(N4CCCC4)ncnc32)C(O)C1O", "note": "(stereo not drawn)", "inhibition": "-0.3%"}, {"smiles": "O=C(Nc1cccc(C(=O)O)c1)/C(=C\\c1ccccc1)NC(=O)c1ccc(Br)o1", "inhibition": "1.84%"}, {"smiles": "CCOC(=O)c1cc(-c2sc(NC(=O)c3ccccc3)nc2C)n(-c2ccc(Br)cc2)n1", "inhibition": "-0.34%"}, {"smiles": "O=C(/C=C/c1ccc2c(c1)OCCO2)c1ccc(O)cc1", "inhibition": "16.4% (active)"}, {"smiles": "O=[N+]([O-])c1cccc(/C=N/Nc2ncc(Br)cn2)c1", "inhibition": "3.56%"}, {"smiles": "COc1ccc(C2Nc3ccccc3C(=O)N2c2ccc(F)cc2)cc1Cn1nnc2ccccc21", "note": "(stereo not drawn)", "inhibition": "-0.72%"}, {"smiles": "CN(CC(=O)O)C(=O)c1ccccc1", "inhibition": "5.67% (active)"}, {"smiles": "CCCCCC(=O)N1C[C@H](O)[C@@H](n2cc(COC(=O)c3ccccc3)nn2)C[C@@H]1c1ccc(C)cc1", "inhibition": "0.45%"}, {"smiles": "COc1ccc(-c2ccc(CN3C(C(C)C)C(=O)N(Cc4cn(CC5CCCCC5)nn4)CCS3(=O)=O)cc2)cn1", "note": "(stereo not drawn)", "inhibition": "-0.57%"}, {"smiles": "CC1=C(C(=O)Nc2cccc(C(=O)NCC(C)c3ccccc3)c2)SCCO1", "note": "(stereo not drawn)", "inhibition": "3.58%"}, {"smiles": "COc1cc(C(=O)OCCCN2CCOCC2)cc(OC)c1OC", "inhibition": "0.71%"}, {"smiles": "COc1ccccc1N1CCN(C(=O)c2cc3c(-c4ccc(Cl)cc4)nn(C)c3s2)CC1", "inhibition": "2.84%"}, {"smiles": "CN(C)C(CNC(=O)c1ccc(OCc2cn3ccccc3n2)cc1)c1ccco1", "note": "(stereo not drawn)", "inhibition": "0.93%"}, {"smiles": "CCN1CCN(CCNC(=O)c2ccc3c(c2)NC(=O)/C(=C\\c2cccc(Cl)c2)S3)CC1", "inhibition": "-0.42%"}, {"smiles": "COc1cc(OC)c(C(=O)NC2CC(C)(C)NC(C)(C)C2)cc1OC", "inhibition": "0.81%"}, {"smiles": "CCCSc1nc(NCc2ccco2)c2c3c(sc2n1)COC(C)(CC)C3", "note": "(stereo not drawn)", "inhibition": "1.15%"}, {"smiles": "Cc1ccc(NC(=O)/C(=C\\c2ccccc2)NC(=O)c2ccco2)cc1", "inhibition": "0.33%"}, {"smiles": "Cc1ccc(C(=O)NC(C)C(c2cccs2)N2CCOCC2)cc1C", "note": "(stereo not drawn)", "inhibition": "0.43%"}, {"smiles": "CN1CCN(/N=C/c2ccc(-c3ccc([N+](=O)[O-])cc3)o2)CC1", "inhibition": "4.57% (active)"}, {"smiles": "CCOc1ccc(NC(=O)c2cc(C)nc3ccccc23)cc1", "inhibition": "0.49%"}, {"smiles": "CCN1C(=O)[C@H]2[C@@H](c3ccccc3)N[C@]3(CCCN(Cc4ccc(C)cc4)C3=O)[C@H]2C1=O", "inhibition": "0.28%"}, {"smiles": "O=NN(CCCl)C(=O)NCCc1cccc[n+]1[O-]", "inhibition": "0.77%"}, {"smiles": "COc1ccccc1OCCNC(=O)CCNC(=O)c1ccccc1Cl", "inhibition": "0.98%"}, {"smiles": "O=C(Nc1ccc2c(c1)OCO2)c1ccc(N2C(=O)c3ccccc3C2=O)cc1", "inhibition": "0.86%"}, {"smiles": "Cc1ccc(C=O)c([B-](F)(F)F)c1", "inhibition": "-0.38%"}, {"smiles": "COc1ccc(-c2csc3nc(-c4ccccc4F)oc(=O)c23)cc1OC", "inhibition": "-1.37%"}, {"smiles": "CC(C)NC(=O)Nc1ccc2c(c1)C(=O)N([C@H](C)CO)C[C@H](C)[C@@H](CN(C)Cc1ccc(C(F)(F)F)cc1)OCCCC[C@@H](C)O2", "inhibition": "0.43%"}, {"smiles": "CN1CCc2c(sc3c2c(NCc2ccco2)nc2nnnn23)C1", "inhibition": "5.18% (active)"}, {"smiles": "COc1ccccc1-n1c(SCC(=O)Nc2ccc(Cl)cc2)nc(O)c(Cc2ccccc2)c1=O", "inhibition": "1.11%"}, {"smiles": "COC(=O)C1C(=O)c2c([nH]c(C(=O)OCCSC)c2C)CC1C", "note": "(stereo not drawn)", "inhibition": "5.56% (active)"}, {"smiles": "O=C(Nc1ccc(N2CCOCC2)cc1)c1ccc2c(c1)OCO2", "inhibition": "1.98%"}, {"smiles": "CC(=O)NN1C(=O)c2ccccc2NC1c1ccccc1", "note": "(stereo not drawn)", "inhibition": "-1.71%"}, {"smiles": "CCSc1nc2sc3c(c2c(=O)n1-c1ccc(C)cc1)CCN(C)C3", "inhibition": "0.31%"}, {"smiles": "O=S1(=O)CCN(Cc2ccccc2)CC1", "inhibition": "-0.64%"}, {"smiles": "C=CCSC(CC)(CC)C(N)=O", "inhibition": "4.43% (active)"}, {"smiles": "CCOC(=O)C1C(c2ccc(OC)c(OC)c2)c2c([nH][nH]c2=O)CC1(C)O", "note": "(stereo not drawn)", "inhibition": "0.5%"}, {"smiles": "Cc1nnc(SCc2nc3ccccc3nc2C)s1", "inhibition": "0.55%"}, {"smiles": "C=CCOc1ccccc1NC(=O)CN1C(=O)CNC1=O", "inhibition": "4.47% (active)"}, {"smiles": "Cc1ccc(S(=O)(=O)N2C[C@]3(O)C[C@@H]4C(=O)N(c5ccccc5)C(=O)[C@@H]4C[C@]3(OC(=O)NC3CC3)C2)cc1", "inhibition": "-1.25%"}, {"smiles": "CC(C)c1ccc(C=NNc2ccc([N+](=O)[O-])cn2)cc1", "inhibition": "4.47% (active)"}, {"smiles": "Cc1cccc(NC(=O)CN2C(=O)CNC2=O)c1", "inhibition": "1.34%"}, {"smiles": "COc1ccccc1-c1n[nH]nc1C1=CC(=O)CC(C)(C)C1", "inhibition": "1.58%"}, {"smiles": "C[C@H](CO)N1C[C@H](C)[C@@H](CN(C)S(=O)(=O)c2ccc(Oc3ccccc3)cc2)OCc2cn(nn2)CCCC1=O", "inhibition": "0.27%"}, {"smiles": "O=C(NCC(=O)N(c1ccccc1)C(C(=O)NCC1CCCO1)c1ccccc1)c1cccs1", "note": "(stereo not drawn)", "inhibition": "-0.74%"}, {"smiles": "COc1ccccc1N1CCN(/N=C\\C(Br)=C\\c2ccccc2)CC1", "inhibition": "-0.74%"}, {"smiles": "CC(Sc1ncnc2c1cnn2-c1ccccc1)C(=O)Nc1ccc(N2CCOCC2)cc1", "note": "(stereo not drawn)", "inhibition": "-0.48%"}, {"smiles": "O=C(Cc1c(O)c2ccccc2[nH]c1=O)NCc1ccccc1", "inhibition": "1.32%"}, {"smiles": "COc1ccc(NC(=O)C(Br)C(C)C)cc1", "note": "(stereo not drawn)", "inhibition": "1.41%"}, {"smiles": "CC(=O)Nc1ccc2c3c(ccc([N+](=O)[O-])c13)CC2", "inhibition": "-0.19%"}, {"smiles": "Cc1[nH]c2ccccc2c1C(=O)C(=O)NCc1nnnn1-c1cccc(F)c1", "inhibition": "-0.63%"}, {"smiles": "C[C@@H]1CN([C@H](C)CO)S(=O)(=O)c2ccc(C#C[C@@H](C)O)cc2O[C@@H]1CN(C)Cc1ccc(-c2ccccc2)cc1", "inhibition": "-0.61%"}, {"smiles": "CNC(=O)C1CN(C(=O)c2cccc(S(=O)(=O)N3CCc4ccccc43)c2)c2ccccc2O1", "note": "(stereo not drawn)", "inhibition": "-2.16%"}]}]}
